Out of some 86,000 compounds screened, about 1,400 (1.6%) were called active. No stated cut-off is given here; in the data, active means inhibition above about 50%; inactive means the rest. For the sample, actives were picked, then their nearest neighbours and some compounds at random.
These molecules were tested against Estrogen receptor (Homo sapiens) (UniProt P03372) (assay: ERα–SRC-1 coactivator interaction inhibitors, primary screen, biochemical, TR-FRET, ERα LBD, estradiol-bound (AID 629;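 further: 0% = receptor plus peptide control and 100% = peptide only without receptor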)). Conditions: TR-FRET ER-alpha LBD / SRC-1 peptide, at 25.6 µM, active compounds read high.
Estrogen receptor (Homo sapiens), sequence (P03372 whole entry, looked up, the tested form may be a part): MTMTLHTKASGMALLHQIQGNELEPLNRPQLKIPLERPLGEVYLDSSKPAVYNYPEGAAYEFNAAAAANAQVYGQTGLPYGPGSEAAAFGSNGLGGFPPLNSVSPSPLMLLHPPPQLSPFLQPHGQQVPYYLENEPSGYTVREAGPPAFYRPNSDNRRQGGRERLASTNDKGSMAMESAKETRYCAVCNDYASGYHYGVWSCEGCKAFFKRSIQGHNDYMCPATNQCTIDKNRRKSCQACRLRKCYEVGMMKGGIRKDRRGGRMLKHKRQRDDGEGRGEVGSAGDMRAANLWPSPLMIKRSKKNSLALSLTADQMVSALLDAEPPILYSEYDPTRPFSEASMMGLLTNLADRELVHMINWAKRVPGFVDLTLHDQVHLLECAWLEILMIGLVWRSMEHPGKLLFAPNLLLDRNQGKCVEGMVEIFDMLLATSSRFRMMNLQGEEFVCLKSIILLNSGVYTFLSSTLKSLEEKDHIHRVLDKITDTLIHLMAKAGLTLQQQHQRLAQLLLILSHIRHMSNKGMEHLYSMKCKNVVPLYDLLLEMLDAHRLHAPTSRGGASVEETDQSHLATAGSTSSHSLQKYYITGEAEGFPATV

| SMILES | inhibition |
| --- | --- |
| Cc1cccc(NC(=O)Cn2cc(C(=O)c3ccco3)c3ccccc32)c1 | 52.3% (active) |
| O=C(COC(=O)C12CC3CC(CC(C3)C1)C2)NCc1ccco1 | 21% (inactive) |
| O=C(CSCc1c(F)cccc1Cl)NCC1CCCO1 (stereo unspecified) | -1.37% (inactive) |
| Clc1ccc(COn2c(-c3ccc(Cl)cc3Cl)nc3ncccc32)cc1 | 27.7% (inactive) |
| COc1ccc(Cc2nnc(NC(=O)Cc3cccs3)s2)cc1 | 97.3% [fluorescence artefact?] (active) |
| CCC(C)n1[nH]c(=O)c2c(C)cc(C)nc21 (stereo unspecified) | -1.94% (inactive) |
| Cc1cccc(N(C(=O)c2ccc(CN3CCOCC3)o2)C(C(=O)NC2CCCCC2)c2ccc(F)cc2)c1 (stereo unspecified) | 2.65% (inactive) |
| COc1ccc(-c2nc3ccccc3n2CCC(C)C)cc1OC | 0.74% (inactive) |
| CCOC(=O)/C=c1\s/c(=C\c2ccccc2OC)c(=O)n1CC(=O)N1CCOCC1 | -4.48% (inactive) |
| O=C(CCN1CCc2ccccc2C(O)(c2ccccc2)C1)c1ccc2c(c1)OCCO2 (stereo unspecified) | 6.71% (inactive) |
| Cc1cc(C)c2cc(CN(Cc3nnnn3Cc3ccc(F)cc3)C3CCCC3)c(=O)[nH]c2c1 | 7.55% (inactive) |
| COc1cc(OC)c(C(=O)NC2CCCCCC2)cc1OC | -10.8% (inactive) |
| O=C(NCc1ccccn1)c1cc2ccccc2oc1=O | -3.07% (inactive) |
| N#CC(=C1CCCC1)c1nc(-c2ccc(Cl)cc2)cs1 | -5.55% (inactive) |
| CC1Cc2ccccc2N1C(=O)CSc1nnc(-c2ccc(S(=O)(=O)N3CCCCC3)cc2)o1 (stereo unspecified) | 72.8% [fluorescence artefact?] (active) |
| Cc1ccc(Nc2nnc(SCc3ccccc3)s2)cc1 | -0.81% (inactive) |
| Cc1ccc(S(=O)(=O)Oc2ccc(/C=N/NC(=O)c3c(Cl)cnn3C)cc2)cc1 | -7.62% (inactive) |
| CCCCCN1CC(O)=C(c2ccccc2)C1=N | 2.06% (inactive) |
| CCCCOc1ccc(C(=O)NCc2ccncc2)cc1 | 1.95% (inactive) |
| CCOC(=O)/C(C#N)=C\c1c(C)cc(C)c(COC(C)=O)c1C | -6.55% (inactive) |
| C=CCc1ccc(OCCOc2cccc(/C=N/n3cnnc3)c2)c(OC)c1 | -8.6% (inactive) |
| COc1ccc(-n2nnnc2SCC(=O)Nc2ccccc2)cc1 | -12.4% (inactive) |
| OC(CN=c1sc2ccccc2n1CC(O)COc1ccccc1)COc1ccccc1 (stereo unspecified) | -21.1% (inactive) |

| SMILES | inhibition |
| --- | --- |
| N#Cc1c(NC(=O)CSc2nc3ccccc3c(=O)n2Cc2ccco2)sc2c1CCCC2 | 61.9% [fluorescence artefact?] (active) |
| COc1ccc(Cl)cc1NC(=O)c1oc(C)nc1C | 53.9% (active) |
| O=C(COC(=O)CCC(=O)c1cccs1)NCc1ccco1 | 71.3% (active) |
| Cc1nc(C)c(C(=O)Nc2ccc(C)c(F)c2)o1 | 13.3% (inactive) |
| COc1ccc(OC)c2c1sc(=NC(=O)CN1C(=O)CCC1=O)n2C | 28.2% (inactive) |
| O=C(Nc1ccc2c(c1)OCCO2)c1ccncc1 | -22.6% (inactive) |
| Cc1cccc(C(=O)Nc2ccccc2N2CCN(c3ccc(F)cc3)CC2)c1 | -12.2% (inactive) |
| Cc1ccc(NC(=S)NC(NC(=O)Cc2cccc3ccccc23)C(Cl)(Cl)Cl)cc1 (stereo unspecified) | 57% [fluorescence artefact?] (active) |
| Cc1nn(C)cc1CNC(=O)Nc1ccc(Cl)cc1 | 5.21% (inactive) |
| Brc1ccc(-c2nnc(-c3ccccc3)o2)o1 | 12.2% (inactive) |
| CCOc1ccc(S(=O)(=O)NCCSc2ccccc2)cc1 | 0.2% (inactive) |
| COC(=O)c1cc(NC2c3ccccc3C(=O)N2c2ccc(Cl)cn2)cc(C(=O)OC)c1 (stereo unspecified) | 66.6% (active) |
| O=C(NCc1ccccn1)c1ccc2nc(-c3ccco3)c(-c3ccco3)nc2c1 | 88% [fluorescence artefact?] (active) |
| COc1ccc(-n2c(SCC(=O)Nc3ccc4c(c3)OCO4)nnc2C(C)N2CCCCC2)cc1 (stereo unspecified) | 55.2% (active) |
| COc1ccccc1NC(=O)/C=C/C(N)=O | 13% (inactive) |
| O=C(NCC(=O)N(Cc1cccs1)C(C(=O)NC1CCCCC1)c1ccco1)c1cccs1 (stereo unspecified) | -0.84% (inactive) |
| CCc1nnc(NC(=O)CSc2nc3ccccc3c(=O)n2CCCOC)s1 | 14.8% (inactive) |
| O=S(=O)(NCC1OCCc2ccccc21)c1ccccc1 (stereo unspecified) | -3.46% (inactive) |
| O=C(Cc1ccccc1)n1nc(-c2ccccc2)nc1NCc1ccco1 | -2.71% (inactive) |
| O=C(CN1CCCCCC1)N1c2ccccc2Sc2ccc(C(F)(F)F)cc21 | -9.51% (inactive) |
| O=C(CN1C(=O)CC(c2ccccc2)=Nc2ccccc21)NC1CCCCC1 | -6.54% (inactive) |
| O=C(c1cccnc1NCc1ccccc1)N1CCOCC1 | -6.49% (inactive) |
| CS(=O)(=O)n1nc(-c2ccccc2)nc1NCc1ccco1 | -3% (inactive) |

| SMILES | inhibition |
| --- | --- |
| COc1ccc(Cc2nnc(NS(=O)(=O)Cc3ccccc3)s2)cc1 | -16.5% (inactive) |
| O=S(=O)(Cc1cc(Sc2ccccc2)nc(-c2ccccc2)n1)c1ccccc1 | -0.05% (inactive) |
| COc1ccc(NC(=O)CSc2nnc(-c3cccs3)n2Cc2ccco2)cc1OC | -0.83% (inactive) |
| COc1ccc(S(=O)(=O)NCc2ccc(C(=O)N(C)Cc3ccco3)cc2)cc1 | 2.78% (inactive) |
| CCOC(=O)N1CCN(C(=O)c2nn(-c3ccc(C)cc3)c(=O)c3c2c2ccccc2n3C)CC1 | 58.7% [fluorescence artefact?] (active) |
| COc1ccc(C)cc1-n1nnnc1SCC(=O)c1cc(C)n(Cc2ccco2)c1C | 56% [fluorescence artefact?] (active) |
| Cc1nc2ccc(C(=O)N3CCN(c4ccccc4)CC3)cc2s1 | -14.9% (inactive) |
| CCc1nc(N2CCN(c3nc(C)cc(C)n3)CC2)c2oc3ccccc3c2n1 | 49.1% (inactive) |
| O=C1N=C(N2CCCC2)S/C1=C\c1cccc(Br)c1 | -3.71% (inactive) |
| COC(=O)c1c(NC(=O)CSc2nncs2)sc2c1CCCCC2 | -1.55% (inactive) |
| C=CCn1c(CC(=O)Nc2cccc(OC)c2)nnc1SCC(=O)NC1CCCCC1 | -5.03% (inactive) |
| COCCCn1c(SCC(=O)Nc2ccccc2)nnc1-c1ccncc1 | -1.59% (inactive) |
| Cc1cccc(-c2nc3c(c(SCC(=O)N4CCOCC4)n2)CCCC3)c1 | -17.1% (inactive) |
| Cc1cc(=O)oc2cc(OCC3CC(c4ccccc4Cl)=NO3)ccc12 (stereo unspecified) | 3.5% (inactive) |
| C=CCO/N=C(\C)c1c(O)c(C)c(-c2ccccc2)n(-c2ccccc2)c1=O | 2.56% (inactive) |
| COc1ccc(C)cc1S(=O)(=O)NCCc1ccccc1 | 8.31% (inactive) |
| CC(C)(C)C(=O)Cn1c(NCCO)nc2ccccc21 | -7.55% (inactive) |
| O=C(c1ccc2c(c1)OCO2)N1CCOCC1 | -17.2% (inactive) |
| Cc1nc(NNC(=O)c2ccccc2)cc(-c2ccccc2)n1 | -1.45% (inactive) |
| COc1ccc(S(=O)(=O)Nc2ccc(F)cc2)c(C)c1C | 10.1% (inactive) |
| O=C(c1cn(-c2ccccc2)nc1-c1cccnc1)N1CCCCC1 | 93.3% [fluorescence artefact?] (active) |
| Cn1c2ccccc2c2c(C(=O)N3CCN(c4ccc(F)cc4)CC3)cn(C3CCCC3)c(=O)c21 | 8.84% (inactive) |
| CCCC(C)n1[nH]c(=O)c2c(C)cc(C)nc21 (stereo unspecified) | -5.08% (inactive) |

| SMILES | inhibition |
| --- | --- |
| O=C(Cc1c[nH]c2ccccc12)OCCOC(=O)Cc1c[nH]c2ccccc12 | -4.73% (inactive) |
| COc1ccc(N2CCN(C(=O)CSc3ncnc4c3cnn4-c3ccc(OC)cc3)CC2)cc1 | -7.43% (inactive) |
| COc1cccc(NC(=O)Cc2ccc(C)cc2)c1 | -3.07% (inactive) |
| Cc1nnc(SC(C)C(=O)Nc2ccc(S(=O)(=O)NC3CCCCC3)cc2)s1 (stereo unspecified) | 21.6% (inactive) |
| Cc1cc(C)c2c(n1)nn1c(N3CCN(c4cccc(Cl)c4)CC3)cc(C)nc21 | 73.8% (active) |
| COc1ccc(-c2ccc(-c3noc(-c4ccncc4)n3)c(OC)n2)cc1 | 59.7% (active) |
| Cc1ccc(C(=O)COc2cccc(NC(=O)c3ccco3)c2)cc1 | 6.84% (inactive) |
| COC(=O)C1=C(Nc2ccc(C)cc2)C=C(C)C(C(=O)OC)C1c1ccc(F)cc1 (stereo unspecified) | -7.97% (inactive) |
| CCOC(=O)N1CCN(C(=O)CSc2ccc(Cl)cc2)CC1 | -2.04% (inactive) |
| CSc1ccc(S(=O)(=O)Nc2cccc(F)c2)cc1 | 61.3% (active) |
| COc1ccc(OC)c(-n2nnnc2SCC(=O)Nc2cc(C)ccc2OC)c1 | 4.13% (inactive) |
| Cc1cc(C(=O)OC(C)C(=O)Nc2cccc(S(=O)(=O)N3CCOCC3)c2)c(C)o1 (stereo unspecified) | 0.74% (inactive) |
| N#CC1=C(N)Oc2c(sc3ccccc23)C1c1ccco1 (stereo unspecified) | 85.9% [fluorescence artefact?] (active) |
| CCn1c(=O)c(=O)n(CC)c2cc(S(=O)(=O)N3CCc4ccccc43)ccc21 | -5.41% (inactive) |
| NC1=NC(=O)C2(COC(c3ccccc3Cl)OC2)S1 (stereo unspecified) | -0.98% (inactive) |
| COC(=O)c1[nH]c2cccc(C)c2c1NC(=O)CN1CCCc2ccccc21 | 33.1% (inactive) |
| Oc1c(CN2CCN(c3ccc(F)cc3)CC2)cc(Cl)c2cccnc12 | -0.01% (inactive) |
| CCCc1nc(NCc2ccc3c(c2)OCO3)c2nnn(Cc3ccccc3Cl)c2n1 | 0.25% (inactive) |
| Cc1ccc(OCC(=O)Nc2ccc(-c3nnc(-c4ccco4)o3)cc2)cc1 | 63.7% [fluorescence artefact?] (active) |
| Cn1c(=NC(=O)CSCC(=O)N2CCCCC2)sc2ccccc21 | -2.22% (inactive) |
| COC(=O)c1cnn2c(C(F)(F)F)cc(-c3ccco3)nc12 | 62.1% (active) |
| NC(=O)C1(N2CCCCC2)CCN(C2CC(=O)N(Cc3ccc(N4CCCC4=O)cc3)C2=O)CC1 (stereo unspecified) | -9.78% (inactive) |

Source: PubChem BioAssay AID629 (Emory University Molecular Libraries Screening Center, 2007)
